Laboratory results taken from PubChem BioAssay AID1903 (Southern Research Specialized Biocontainment Screening …, 2009).
The whole screen tested about 310,000 compounds, of which about 1,200 (0.39%) were called active. How the calls were made is not given here. Not all results are given here. Measured potencies and affinities stand elsewhere.

target: Large T antigen (Simian virus 40) (UniProt P03070); assay: SV40 large T antigen inhibitors, biochemical (AID 1903); conditions: SV40 large T antigen ATPase/helicase inhibition assay; at 20 µM; stronger effect = higher value
Sequence (P03070 whole entry, looked up): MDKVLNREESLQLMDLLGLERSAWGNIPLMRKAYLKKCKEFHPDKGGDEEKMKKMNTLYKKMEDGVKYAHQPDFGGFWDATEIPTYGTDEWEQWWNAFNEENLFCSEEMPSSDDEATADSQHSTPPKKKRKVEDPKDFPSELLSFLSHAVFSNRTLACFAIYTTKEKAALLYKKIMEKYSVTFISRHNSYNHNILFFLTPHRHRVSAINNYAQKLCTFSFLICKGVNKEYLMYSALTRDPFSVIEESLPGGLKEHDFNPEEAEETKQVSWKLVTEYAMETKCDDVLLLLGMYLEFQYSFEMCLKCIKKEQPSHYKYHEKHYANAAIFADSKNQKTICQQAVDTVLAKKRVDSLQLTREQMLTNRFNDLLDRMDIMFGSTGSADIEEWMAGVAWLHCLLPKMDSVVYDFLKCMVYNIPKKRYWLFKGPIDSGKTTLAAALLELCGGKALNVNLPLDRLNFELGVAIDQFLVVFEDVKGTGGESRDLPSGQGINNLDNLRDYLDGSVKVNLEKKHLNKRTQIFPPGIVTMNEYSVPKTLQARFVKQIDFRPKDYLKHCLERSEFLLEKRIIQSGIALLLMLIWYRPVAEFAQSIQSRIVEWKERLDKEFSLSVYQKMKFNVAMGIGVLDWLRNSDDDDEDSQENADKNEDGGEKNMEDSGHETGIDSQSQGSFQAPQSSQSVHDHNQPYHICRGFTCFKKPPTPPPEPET

inhibition, inactive:
COCCOc1ccc(C(F)(F)F)cc1NC(=O)c1ccc(C(F)(F)F)cc1 2.65%
Oc1ccc(Oc2ccc(Oc3ccc(O)cc3)cc2)cc1 11.2%
C=C(c1ccc(O)cc1)c1ccc(O)cc1 12.5%
COc1ccc2[nH]c(C(=O)NCCc3ccccc3)cc2c1 6.64%
O=C(CCSc1ccc(Cl)cc1)N1CCOCC1 23.4%
CCOC(=O)N1CCN(c2ccc([N+](=O)[O-])cc2)CC1 5.56%
O=C(CCCOc1ccccc1)N1CCN(c2ccc(F)cc2)CC1 0.74%
Cc1ccc(OCCC(=O)OCC(=O)N2CCN(S(=O)(=O)c3ccc(C)cc3)CC2)cc1 10.3%
CCOC(=O)N1CCN(c2ccc(Cl)cc2)CC1 24.6%
Cc1ccc(OCCC(=O)OCC(=O)N2CCN(S(=O)(=O)c3ccc(Cl)cc3)CC2)cc1 30.2%
O=C(CCCOc1ccccc1)N1CCN(c2ccccc2)CC1 -0.15%
O=C(CCSc1ccccc1)N1CCN(c2ccccc2)CC1 8.73%
COc1ccc(OC)c(CCNC(=O)c2ccc3c(c2)N(Cc2ccccc2)CCS3)c1 -0.13%
O=C(CNC(=O)c1cccc(F)c1)OCC(=O)N1CCCc2ccccc21 7.9%
Cc1ccc(NS(=O)(=O)c2ccc(CCC(=O)NCCCOC(C)C)cc2)cc1 5.53%
COc1ccc(S(=O)(=O)c2nnn(-c3cccc(OC)c3)c2N)cc1 22.2%
O=[N+]([O-])c1ccc(-n2cccc2/C=N/Nc2nc(N3CCCCC3)nc(N3CCCCC3)n2)cc1 9.66%
O=C(CNC(=O)c1ccccc1F)OCC(=O)N1CCCCC1 7.93%
Cc1cc(C)c(S(=O)(=O)c2ccccc2C)c(N(C)C)n1 21.5%
COc1cc(/C=C2\SC(=S)N(CCC(=O)Nc3ccc(O)cc3)C2=O)cc(OC)c1OC 5.27%
O=C(Nc1ccc2c(c1)OCO2)c1ccc(NC2CC2)c([N+](=O)[O-])c1 12.5%
CCn1c(-c2nn(-c3ccccc3)ccc2=O)n[nH]c1=S 9.69%
COc1ccc(NS(=O)(=O)c2cccc(C(=O)NCC(c3ccccc3OC)N3CCCC3)c2)cc1 (stereo not given) 5.32%
COc1ccc(N2CCN(C(=O)COC(=O)CCOc3ccc(C)cc3)CC2)cc1 10.6%
Cc1ccc(OCCCC(=O)N2CCOCC2)cc1 0.37%
O=C(C1CC1)N1CCN(c2ccc([N+](=O)[O-])cc2)CC1 12.1%
COc1cc(OC)cc(C(=O)NCC(=O)N2CCCCC2)c1 4.74%
COc1ccc(OCC(=O)N2CCN(c3cccc(C(F)(F)F)c3)CC2)cc1 17%
O=C(COc1cccc(C(F)(F)F)c1)N1CCN(c2ccccc2O)CC1 22.7%
O=C(C1CC1)N1CCN(c2ccc(F)cc2)CC1 2.25%
COc1ccc(C(=O)NCC(=O)N2CCN(c3ccc(Cl)cc3)CC2)cc1 10.9%
c1ccc(Nc2nc(-c3ccccc3)ns2)cc1 -2.89%
CSc1nnc2c(n1)OC(c1cccn1C)N(C(C)=O)c1ccccc1-2 (stereo not given) 15.3%
Cn1cnc(S(=O)(=O)NCc2ccccc2)c1 6.21%
Cc1ccc(C(=O)Nc2ccc(S(=O)(=O)N3CCOCC3)cc2)cc1C 0.36%
O=C(CNC(=O)c1ccc(Br)cc1)OCC(=O)c1ccccc1 11.9%
Cc1ccc(C(=O)NCC(=O)N2CCN(c3ncccn3)CC2)s1 -1.43%
O=C(NCc1ccco1)C(c1ccncc1)N(C(=O)Cc1cccs1)c1ccccc1 (stereo not given) 7.67%
Cc1cccc(Nc2ncc3c(n2)CC(C)CC3=O)c1 (stereo not given) 7.64%
CCOc1ccccc1NC(=S)N1CCN(c2ccccc2)CC1 3.57%
CCOc1ccccc1NC(=S)N1CCN(c2ccc(OC)cc2)CC1 7.58%
CN(Cc1ccco1)S(=O)(=O)c1ccc(CN2C(=O)c3cccnc3C2=O)s1 16.5%
COc1ccc(N2CCC(CNC(=O)Nc3ccc(C)c(C)c3)C2)cc1 (stereo not given) 9.39%
COc1ccc(N2CCC(CNC(=S)Nc3cccc(OC)c3)C2)cc1 (stereo not given) 19.4%
COc1ccc(N2CCC(CNC(=O)Nc3ccc(Cl)cc3)C2)cc1 (stereo not given) 21.5%
CCOc1ccc(NC(=O)NCC2CCN(c3ccc(OC)cc3)C2)cc1 (stereo not given) 22.4%
CC(C)CN(C(=O)COC(=O)C1CC1)c1c(N)n(Cc2ccccc2)c(=O)[nH]c1=O 17.3%
Cc1c(Cl)cccc1NC(=O)CN1CCC(NC(=O)C2CCCCC2)CC1 8.83%
NC(=Nc1ccccc1)Nc1ccccc1 15.7%
COc1ccc(OCC(=O)Nc2cccc(OC)c2)cc1 2.29%
COc1cccc(NC(=O)CCC(=O)Nc2cccc(OC)c2)c1 11.8%
CC(=Nc1ccccc1)Nc1ccccc1 9.53%
NC(=O)C[n+]1cccc(/C=N/O)c1 2.56%
c1ccc(-c2nn3c(Cn4cnc5ccccc54)nnc3s2)cc1 -0.363%
O=C(O)C(c1ccccc1)N1C(=O)/C(=C/c2cccs2)SC1=S (stereo not given) 19.8%
CCOc1ccc(/C=C2\SC(=S)N(C(C(=O)O)c3ccccc3)C2=O)cc1OC (stereo not given) 23.8%
COc1ccc(/C=C2\SC(=S)N(C(Cc3ccccc3)C(=O)O)C2=O)cc1 (stereo not given) -3.2%
COc1cc(/C=C2\SC(=S)N(C(C(=O)O)c3ccccc3)C2=O)cc(OC)c1OC (stereo not given) 27.9%
COc1cccc(/C=C2\SC(=S)N(C(Cc3ccccc3)C(=O)O)C2=O)c1 (stereo not given) 33.3%
CCOc1ccc(/C=C2/SC(=S)N(C(C(=O)O)c3ccccc3)C2=O)cc1OCC (stereo not given) 19%
Cc1ccc(NS(=O)(=O)c2cc(C(=O)N(C)C)ccc2C)cc1C 7.8%
CC(=O)Nc1ccc(NC(=O)CCOc2ccccc2C)cc1 9.91%
O=C(NCCc1nnc2ccc(N3CCCCCC3)nn12)c1ccccc1F 10%
COc1ccc(C(=O)NCC(C)(C)CNC(=O)c2ccc(OC)cc2)cc1 11.7%
CCN(CC)c1ccc(CN(C(=O)c2ccco2)C2CCS(=O)(=O)C2)cc1 (stereo not given) 21.8%
COC(=O)C1=C(C(=O)OC)[C@@H]2N(C)c3ccc(OC)cc3[C@@]23C[C@@H](C(=O)OC)N(S(=O)(=O)c2ccc([N+](=O)[O-])cc2)C3=N1 1.76%
CCOC(=O)C1=NN(c2ccc(C)cc2)CC1C(=O)OC (stereo not given) 7.97%
CCOc1cc(C(=O)N[C@@H](C)C(=O)N2CCC3(CC2)NCCc2[nH]cnc23)cc(OCC)c1OCC 4.98%
Oc1cccc(/C=N/NC(=S)NCCN2CCOCC2)c1O 50.5%
COc1cc(/C=N/NC(=S)NCCN2CCOCC2)cc(OC)c1OC 12.4%
CCOc1ccc(CNC(=S)N/N=C/c2ccc(OC)c(OC)c2)cc1 9.25%
COc1cc(/C=N/NC(=S)NCCN2CCOCC2)cc(OC)c1O 30.1%
COCCCNC(=S)N/N=C/c1ccccc1O 12.5%
S=C(NCCN1CCOCC1)N/N=C/c1ccccc1 2.2%
COc1ccc(CNC(=S)N/N=C/c2ccc(OC)c(OC)c2)cc1 4.58%
COCCCNC(=S)N/N=C/c1ccc(O)cc1 46.2%
CC(=O)c1cccc(NC(=S)NC(=O)c2ccccc2Br)c1 4.36%
COCCn1c(-c2ccc(Br)cc2)csc1=Nc1cccnc1 8.06%
O=C(CN1CCN(C(=O)c2ccco2)CC1)Nc1ccc(Cl)c(S(=O)(=O)N2CCOCC2)c1 0.58%
O=C(Nn1cnnc1)C(Sc1ccccc1)c1ccccc1 (stereo not given) 1.32%
O=C(NCCF)[C@H]1C[C@@H]1[C@H](NP(=O)(c1ccccc1)c1ccccc1)c1ccccc1 3.51%
COc1ccc2oc(C(=O)OCC(=O)Nc3ccc(N4CCOCC4)cc3)c(C)c2c1 14%
CC(C)CCn1c(CN2CC(C)OC(C)C2)nc2c1c(=O)n(C)c(=O)n2C (stereo not given) 4.84%
CC(C)Oc1ccc(Br)cc1/C=N\NC(N)=S 16%
CC(C)NC(=O)c1nn2c(C(F)(F)F)cc(-c3ccco3)nc2c1Cl 10.7%
Cc1nn(-c2cccc(Cl)c2)nc1C(=O)O 6.68%
Cn1c(=O)n(-c2cccc(Cl)c2)c(=O)n1C 10.7%
O=C1Nc2cc(Cl)ccc2Nc2cscc21 14.2%
CCOc1cc(C(C(=O)NCC2CCCO2)N(C(=O)Cn2nnc3ccccc32)c2ccccc2C)ccc1O (stereo not given) 9.12%
O=C(Nc1ccccc1)/C(=C\c1ccncc1)NC(=O)c1ccccc1 5.96%
O=C(Nc1ccccc1)/C(=C\c1cccs1)NC(=O)c1ccccc1 10.4%
Cc1ccc(NC(=O)/C(=C/c2ccncc2)NC(=O)c2ccccc2)cc1 13.5%
Cc1ccc(NC(=O)/C(=C\c2cccs2)NC(=O)c2ccccc2)cc1 3%
CC(=O)Nc1ccc(NC(=O)/C(=C/c2ccco2)NC(=O)c2ccccc2)cc1 14.8%
O=C(Nc1ccc(C(=O)O)cc1)/C(=C\c1ccco1)NC(=O)c1ccccc1 7.81%
